{"source": "PubChem BioAssay AID488969", "about": "(Vanderbilt High Throughput Screening Facility, 2010)", "note": "Whole data set: some 110,000 compounds, median “z-score” near -0.1, cut for the highest 2% near 2. This excerpt belongs to a sample that is enriched for the highest values. The source made the active and inactive calls.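 The calls were made as follows: active = z-score in the third read window above 3 or below -3; inactive = the rest.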"}
{"molecular_target": "Metabotropic glutamate receptor 8 (Rattus norvegicus) (UniProt P70579)", "sequence (P70579 whole entry, looked up)": "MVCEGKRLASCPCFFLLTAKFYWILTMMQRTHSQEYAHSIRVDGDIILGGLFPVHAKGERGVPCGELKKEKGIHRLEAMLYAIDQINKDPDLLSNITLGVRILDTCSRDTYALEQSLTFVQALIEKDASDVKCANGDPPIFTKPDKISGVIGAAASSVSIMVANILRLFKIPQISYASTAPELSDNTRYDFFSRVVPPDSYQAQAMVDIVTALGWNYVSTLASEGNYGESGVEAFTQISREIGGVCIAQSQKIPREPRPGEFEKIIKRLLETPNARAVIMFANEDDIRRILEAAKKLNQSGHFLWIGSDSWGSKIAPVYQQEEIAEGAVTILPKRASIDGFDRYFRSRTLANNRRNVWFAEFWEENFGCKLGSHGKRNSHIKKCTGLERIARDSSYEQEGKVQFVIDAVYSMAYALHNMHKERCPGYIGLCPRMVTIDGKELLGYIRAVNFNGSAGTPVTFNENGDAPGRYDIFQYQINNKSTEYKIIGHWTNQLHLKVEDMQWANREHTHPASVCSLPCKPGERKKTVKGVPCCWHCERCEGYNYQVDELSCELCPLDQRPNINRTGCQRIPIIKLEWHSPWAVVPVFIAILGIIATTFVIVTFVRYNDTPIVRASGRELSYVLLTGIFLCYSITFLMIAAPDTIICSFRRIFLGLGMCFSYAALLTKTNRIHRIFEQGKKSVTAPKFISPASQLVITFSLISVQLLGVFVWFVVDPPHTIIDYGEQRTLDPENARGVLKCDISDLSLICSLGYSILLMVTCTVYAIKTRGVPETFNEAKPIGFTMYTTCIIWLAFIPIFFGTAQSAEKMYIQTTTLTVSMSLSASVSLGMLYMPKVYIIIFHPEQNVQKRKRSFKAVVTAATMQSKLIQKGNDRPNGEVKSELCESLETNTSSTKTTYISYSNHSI", "assay": "rat mGluR8 modulators via GIRK flux, primary screen, cell-based, thallium flux, HTS (AID 488969)", "conditions": "HEK293 rat mGluR8, GIRK (G protein-gated inwardly rectifying potassium channel) thallium flux, FluoZin2; at 10 µM; stronger effect = higher value; submaximal glutamate (EC20) added with thallium"}
{"smiles": "CCOC(=O)c1c(N)sc(C(O)(C(F)(F)F)C(F)(F)F)c1-c1ccc(OC)cc1OC", "z-score": -1.15}
{"smiles": "Cc1ccccc1C(=NCCCN(C)C)c1ccccc1C", "z-score": 0.825}
{"smiles": "Cc1sc2nc(SCC(=O)NCc3ccco3)n(C)c(=O)c2c1C", "z-score": -0.982}
{"smiles": "Cc1cc(N2CCC(C)CC2)n2nc(C)c(-c3ccccc3)c2n1", "z-score": -0.28}
{"smiles": "O=C(CSc1nc2c(cnn2-c2ccc(F)cc2)c(=O)[nH]1)N1CCOCC1", "z-score": 0.476}
{"smiles": "COc1ccc(N(C(=O)c2cnsn2)C(C(=O)NC2CCCCC2)c2ccncc2)cc1", "note": "(stereo not drawn)", "z-score": 0.0313}
{"smiles": "O=C(CNC(=O)c1cccc(F)c1)N/N=C/c1cccc([N+](=O)[O-])c1", "z-score": -0.00152}
{"smiles": "O=C(c1cccs1)N(C(=O)c1cccs1)c1ccc(Br)cn1", "z-score": 2.26}
{"smiles": "CCOC(=O)C1=NN(C(C)=O)C2(CC(=O)N(c3cccc(C)c3)C2=O)C1", "note": "(stereo not drawn)", "z-score": -0.0266}
{"smiles": "Cc1ccc(NC(=O)N2CCCN(Cc3ccc(F)cc3)C2)cc1C", "z-score": -0.435}
{"smiles": "COc1cc(C(=O)NCc2nnc(SCC(=O)NCc3ccccc3)o2)cc(OC)c1OC", "z-score": 1.55}
{"smiles": "Cc1ccc(N(CC(=O)Nc2ccccc2C(=O)N2CCOCC2)S(C)(=O)=O)cc1", "z-score": 0.00258}
{"smiles": "COc1ccc(C(=O)/C=C/c2cn(CN3CCN(C)CC3)c3ccccc23)cc1", "z-score": -0.629}
{"smiles": "O=C(N/N=C\\c1ccc(Sc2ccccn2)o1)c1cccc(F)c1", "z-score": -0.471}
{"smiles": "CC(C)(C)Nc1nc(N2CCCC2)nc(N2CCCC2)n1", "z-score": -0.14}
{"smiles": "CCc1ccc(S(=O)(=O)NCCc2csc(-c3cccnc3)n2)s1", "z-score": -0.459}
{"smiles": "CSc1nccc(Oc2ccc(C#N)cc2)n1", "z-score": -0.172}
{"smiles": "FC(F)Oc1ccccc1NC(=S)NCc1ccco1", "z-score": 0.0626}
{"smiles": "Cc1c(NC(=O)C(C)OC(=O)c2cc(Cl)nc(Cl)c2)c(=O)n(-c2ccccc2)n1C", "note": "(stereo not drawn)", "z-score": 0.0979}
{"smiles": "COc1c(Cl)cc(Cl)cc1CNCCNCC(C)O", "note": "(stereo not drawn)", "z-score": "3.74 (active)"}
{"smiles": "S=C(NCc1ccc(Cl)cc1Cl)Nc1ccccc1", "z-score": "3.34 (active)"}
{"smiles": "O=C(COc1ccc(S(=O)(=O)NC2CCCCC2)cc1Cl)Nc1ccc2c(c1)OCO2", "z-score": 0.2}
{"smiles": "O=C(Nc1nnc(-c2ccc3c(c2)CCCC3)o1)c1ccc(Cl)cc1Cl", "z-score": "15.6 (active)"}
{"smiles": "COc1ccc(C(=O)c2c(C)c3cc(C)ccc3n2CC(O)CN2CCOCC2)cc1", "note": "(stereo not drawn)", "z-score": -0.197}
{"smiles": "O=C(NC(=S)Nc1c(Cl)ccc2nsnc12)c1ccco1", "z-score": -0.429}
{"smiles": "COc1ccc2c(c1)c(=O)cc(-c1ccccc1)n2C", "z-score": -0.0758}
{"smiles": "COC(=O)c1ccc2nc(Nc3nc4ccc(F)cc4s3)sc2c1", "z-score": 0.254}
{"smiles": "O=C(Cc1c(F)cccc1Cl)N1CCCC1", "z-score": 0.183}
{"smiles": "Cc1cccc(NC(=S)NNC(=O)c2sccc2C)c1", "z-score": 2.13}
{"smiles": "CCOC(=O)c1ccc(COC(=O)c2nonc2N)cc1", "z-score": -0.0847}
{"smiles": "CCN(CC)CCn1c(=S)[nH]c2ncccc2c1=O", "z-score": 0.0629}
{"smiles": "COc1cccc(-c2cc(C(=O)NC3CCCC3)no2)c1", "z-score": "5.04 (active)"}
{"smiles": "O=C(Nn1cnnc1)c1cc2cc(Br)ccc2oc1=O", "z-score": "4.37 (active)"}
